Z-score data for 108 sequences are collected here from PubChem BioAssay AID1508600 (Functional Genomics Laboratory (NCATS/FGL), 2020).

The campaign covered roughly 53,000 sequences. About 3,700 (7%) were called active.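 Rule for the calls: active = gene knockdowns whose robust z-score for IL-1 alpha signal is at least 2 or at most -2, so actives lie on both sides; inactive = the rest.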 The full list was thinned out, with actives kept by preference.

This assay is described as follows: Components of the Cytosolic LPS Sensing Pathway: Gene Identification via Genome-wide siRNA Screen.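 Note: robust z of the log signal after scaling to non-targeting control siRNA wells of the plate.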 The settings on record: RAW264.7 macrophages, IL-1a HTRF, actives lie on both sides, screened at 100 nM (by protocol), cells primed 5 h with Pam3CSK4 first. Put shortly:
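Mouse macrophage line RAW264.7 is transfected with siRNA (100 nM final), grown 48h, primed with TLR ligand Pam3CSK4 5 h and given intracellular LipidA 24 h. IL-1a in supernatant is read by HTRF and viability by luminescence.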
GGUACAAAAUGGCUUGUUGTT against Tmem215: the z-score is 2.53 (active). As for CGUUGGAUCUUGAUAAAACTT against Lpar2, the z-score was 0.179 (inactive).

As for GGGAUUUUGAGUUUGAUGCTT against Zc3h10, the z-score is -1.03 (inactive). GGUGUUCUUGAAGUUUAUATT against Zfp157: the z-score was 0.579 (inactive). With GCAACUGGUGAUAAGGUGUTT against Flywch1, the z-score was 0.486 (inactive). On to GGAUGAGGAAAACUUCCAGTT against Mup5, for which the z-score is 2.61 (active). For GGAAGAAGGAAGGUUCAGATT against Strm, the z-score was -0.581 (inactive).

Consider GGACCUAAGGGAUCUAUUGTT against Col5a3, for which the z-score is 0.000962 (inactive).

As to CCUUACCAGGAAACAUAUUTT against Dennd10, the z-score was -1.33 (inactive). In the case of GGUAAGCAUGGAAAGGCUGTT against Prdm15, the z-score is -0.0134 (inactive). Turning to GGAGAAGAUUCCAGAAGCCTT against Tcf15, the z-score is -1.42 (inactive).

Regarding GGAAUAUUCACAGUCCGAGTT against Zfand3, the z-score was -2.18 (active). GUCAGAACAAAACCAAAUGTT against E330013P04Rik: the z-score is -0.152 (inactive). As for GGUGCAUGACCUGACAAAGTT against Fermt3, the z-score is 2.5 (active).

As to GGCUUCUUCAGAUCCUAAATT against Olfr554, the z-score is -0.615 (inactive). As for GGUCCUUGUACAACCACCCTT against Acd, the z-score is 0.516 (inactive). For the sequence GGCCUUGAAGGAGAUGCUATT against Rell2, the z-score was 0.887 (inactive). In the case of GGAGAAAUGGGUAAAAACUTT against Paral1 it was 0.296 (inactive); in that of GGUGGGAUGAUCAUAAGUUTT against Ppnr, -0.0428 (inactive). Regarding CGGAACCAUAGGGAAUCAGTT against Cmc2, the z-score is 2.04 (active).

Regarding GGCAAAGGCUAUCGCUCACTT against Smpd2, the z-score was -1.46 (inactive). For GGUCACCUUAACCGAGAAGTT against Phkg1, the z-score is 0.19 (inactive). With GCAAGUUGUCAAAUCUAAATT against Tspan13, the z-score is 1.42 (inactive). Turning to GCUAGUUAAUGGUAACAUATT against Sult1d1, the z-score is -1.68 (inactive).

Take GGCUUUUGACUUUACCCUATT against Acy3: the z-score is -1.3 (inactive). For CGGAGCAUGAGCCAGAUAUTT against Eipr1, the z-score was -0.266 (inactive). Take GCAGGUCUAAAACUCUCAUTT against Sfmbt1: the z-score was 2.38 (active).

With GGAUCUCUCUUUCCUCCUCTT against Gli1, the z-score is 0.0792 (inactive).

Regarding CUCCCUGGCAUUAAUCCGUTT against Tepp, the z-score is 0.0788 (inactive). Turning to GGGAAGUGACAUAUUCUCGTT against Brf2, the z-score is -0.277 (inactive). On to GCGACAACUUAAAGACCGGTT against Cand2, for which the z-score is 0.0878 (inactive).

For the sequence GGUUAUUCUCAUUUCGGAUTT against Phospho1, the z-score is 1.53 (inactive). On to CCUUACAUGUUGACUACCCTT against Rnase13, for which the z-score is 0.403 (inactive). In the case of GGACAAGGCAACACAUACCTT against Csnk1a1 it was 2.58 (active); in that of GGAAAAAUGGCAACUUCAATT against Dock3, 0.766 (inactive). Consider CGUUGCUGACUGCUAUGAATT against Tmprss13, for which the z-score is -1.22 (inactive). Take GCUGCUGGAUGCAACCAAATT against Slc16a3: the z-score is -0.379 (inactive). Regarding GGCUUCAAACACUUCCUUGTT against Sh2d4b, the z-score was 0.818 (inactive).

For the sequence GGAGAGUAUCAGCAAUGAATT against Impg2, the z-score was 1.02 (inactive).

For the sequence GAUCAACCUGAGCUCCAGUTT against Olfr25, the z-score was 2 (active).

Take GGCAGAAAUCCAUCAGAGATT against Rtkn2: the z-score was -0.349 (inactive). To CCGGAAGAGCUUGCUUUAUTT against Sgpp2 belongs 1.19 (inactive). Turning to GCGGAGUGUGAAACACUGATT against Ccdc32, the z-score was 0.842 (inactive). As for GGGAUGGAGGAGGAGCUUATT against Bad, the z-score is 0.86 (inactive). Regarding GCUCGAGUACCUGUACCUATT against Elfn1, the z-score is 3.11 (active). Take GGAUUUUUAUGAUAGUGACTT against Slc4a1ap: the z-score is -0.747 (inactive). To GGAACAUCCAGUCUCUCACTT against Fbxo31 belongs 0.244 (inactive); to CGUCUAUCUUGGAUUACUATT against Dll1, 2.11 (active); to GAGUGUUUCAGAUUCUUCATT against Klra8, 0.329 (inactive).

For GGAGAUUCAGAAUUACUGATT against Krit1, the z-score is -0.818 (inactive).

GCCUCAUCGUCAUCGCCAATT against Gpbar1: the z-score is -0.897 (inactive).

On to GGCCAAUGCACUGUGUUACTT against Tinag, for which the z-score is 1.25 (inactive). Consider GGAGCAUCCUGGCAAACAGTT against Slc51b, for which the z-score was -1.32 (inactive).

On to CCCUCAGGACACGUUUUAGTT against Wdsub1, for which the z-score was -2.14 (active).

For GGACUGAGAGGGAUGGUAATT against A530016L24Rik, the z-score was 0.293 (inactive). As for GCCUAUUCGAAUUUGGGAATT against Ogt, the z-score is -0.0977 (inactive). With CCAUAUUUGAAGAAGUCCATT against Espl1, the z-score was -0.325 (inactive).

GGUCUUUUCUAUUAUGGGATT against Strc: the z-score was 1.22 (inactive). Consider GGUUUUUGAUGAUUGCUUUTT against Slc49a4, for which the z-score was 0.221 (inactive). As for GGGACAGAGCCGAAAGAGUTT against Mrpl33, the z-score was -1.39 (inactive). With GGUAAAAUCACUUCAGAUCTT against Phb, the z-score was 2.23 (active). As for GGUCACUGUUAGUUAUUAATT against Tcerg1l, the z-score was 0.954 (inactive). On to GGAGAUGUAACCAUAGGCCTT against Dctn6, for which the z-score was 2.07 (active). To GGACCUGGUCACCAUCUUGTT against Tram2 belongs -0.3 (inactive); to CGUACAGUGAUGAUUUUGATT against Cep162, 0.218 (inactive). To GCUUGAAUUUCUGUGGAGGTT against Olfr1320 belongs -2.44 (active); to GCUCUAAAUGAACAUCUCATT against Snai3, 0.322 (inactive). Take CGUCCUGUCGCUGAUUAAATT against Tcl1: the z-score is 0.323 (inactive). Regarding GGGCAUAGACAGUACCAGUTT against Clec2m, the z-score is -2.04 (active). For GCACGAAUGCCUUUUUAGATT against Mphosph8, the z-score is 0.32 (inactive). In the case of GGCUCACCUGAUACACUUUTT against Ramp2, the z-score was 0.707 (inactive). On to GGUUGAAGUCACAAAAGAATT against Prkg1, for which the z-score was -0.619 (inactive). As for CGGAUUCACAAGAACACCUTT against Pramel12, the z-score was -0.157 (inactive). In the case of GCCAUCUACUCUUUAAAUATT against Pdha1 it was 0.351 (inactive).

Take GCAUCAUUGUCAAUCAUAUTT against Olfr578: the z-score is -2.25 (active). For the sequence GGAAAGCUUUCUUCACCUGTT against Olfr206, the z-score is -1.73 (inactive). Regarding GCAUGUCGUCUGAGAAAGUTT against Pgr, the z-score was -0.748 (inactive). As for GGUAUAUGGAACCAUGGGATT against Psmb9, the z-score is -0.565 (inactive).

GCUCCUUAGAGAGAGUAUUTT against Sod3: the z-score was -0.399 (inactive).

Turning to CGUGUUCAAAAGAGUUUUCTT against Sos1, the z-score is 1.22 (inactive). To GGAAACCUUUACCAUAAACTT against Epdr1 belongs -2.35 (active); to CCCAAAACUCUAGCUACUATT against Olfr824, -3.03 (active); to CCUCUUAGAUCAGGAUUAUTT against Usp37, 0.991 (inactive).

For CGUGGUCAUCUGGUAUGAGTT against Zfp653, the z-score is 2.53 (active). For GGAUUUCCUGUUCUUUCUATT against Prmt5, the z-score was 0.168 (inactive). Take GGGAGUAAAGAAAAUGUUATT against Atxn2: the z-score is -0.112 (inactive). On to GGAAGUCUGUCCAAAGCAUTT against Olfr190, for which the z-score is 0.248 (inactive). Turning to CGGAUGUGGGCAUUCGUUATT against Fbxl7, the z-score is 0.421 (inactive). Regarding GGUAACCUAGUGUAAGUUUTT against Atg2b, the z-score is -0.0782 (inactive). For the sequence GGAGAGCUGGUGUUUUAGATT against Tnfrsf17, the z-score is 2.74 (active).

Consider GGUCUAAUACUCAAUAGACTT against Tmem200a, for which the z-score was 0.0917 (inactive). For “GGACCUCACAAUGAGUAUGTT against Thtpa”, the z-score is 1.23 (inactive). Take CGGACUAUUGGAGACCAACTT against Gpsm2: the z-score was 2.16 (active).

Regarding GGCCUACGACAAAUCCAAATT against Csrp2, the z-score is 1.14 (inactive). Turning to GCCAAGAAAGAUCAUUGACTT against Far2, the z-score is -0.703 (inactive). As for GGGAAAAACUCUGUGUGUATT against Coasy, the z-score was -0.25 (inactive). In the case of GCCCAUCACAAAUAAACAATT against B230340J04Rik, the z-score is -1.17 (inactive).

For the sequence GGCACAUGGAAUCUUUGAGTT against Edc3, the z-score was -1.65 (inactive).

Turning to GGCCACUUGCCUAUUGUGATT against Anxa6, the z-score was -0.343 (inactive).

Regarding GGAGAUGAAAAGAGAAAUCTT against Cct6b, the z-score was 2.41 (active). In the case of GGUUCGACUUUCUUUGCCATT against Ola1, the z-score was -0.614 (inactive). To GCCGAGAGAGCCAAUACAATT against Tbc1d16 belongs 0.248 (inactive); to GGUCAAAGUGAUUGUGUGUTT against Cdh16, 0.555 (inactive); to CCCACAUUGCUUACCUUUCTT against Zfp523, -0.762 (inactive). To GCAUGAUAUCAGUGGCAAGTT against Itga11 belongs -2.41 (active).

Turning to GCACAUCACAAGAAUUACUTT against Lhfpl1, the z-score is -0.0486 (inactive). For GGAGAAGAAAAAGAAGGACTT against Pak1, the z-score is -0.932 (inactive). To CGGAUUAGAAGAGCCAAACTT against Cd59b belongs 0.352 (inactive).
